# Screening results deposited in PubChem BioAssay by National Center for Advancing Translational Sciences (NCATS).
# Shiga inhibitor: inhibitors of Shiga toxin in Vero cells; AID 2315; Vero cells, Shiga toxin protein synthesis inhibition reporter; inhibition, % at 38.7 µM; actives 9.2% (n = 290,000); in the data active = inhibition mostly above about 28%, no sharp cut-off; inactive = mostly below about 43%
# CHX counter: affects cycloheximide protein synthesis inhibition readout, counter-screen; cell reporter, cycloheximide protein synthesis inhibition counterscreen; max response, %; actives 12% (n = 300,000); in the data active = max response mostly above about 13%, no sharp cut-off; inactive = mostly below about 14%; note: read at 38.3 µM for the half of the compounds with a filed dose
# Pf growth 48h: inhibits P. falciparum growth in the first generation, 48 h; P. falciparum luciferase growth in erythrocytes, 48 h; AID 504832; actives 5.9% (n = 310,000); Potency, µM (titrated, usually from 28.7 µM), most hits filed as inhibitors; active = well fitted inhibition curve with a large enough effect; inconclusive = small, poorly fitted or top-dose-only effect, or another doubt; inactive = no such curve, though single readings can be large or run the other way
#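 Parasite viability was followed by luminescence of a genomically integrated firefly luciferase. Cultures held 0.1% parasitemia at 2% hematocrit (final), incubated under 5% CO2 at 37 C.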
# Pf growth 96h: P. falciparum growth inhibition at 96 hours | P. falciparum luciferase reporter growth, 96 h | Potency, µM (series often up to 28.7 µM), usual class: inhibitors | actives 6.9% (n = 320,000) | AID 504834; active = well fitted inhibition curve with a large enough effect; inconclusive = small, poorly fitted or top-dose-only effect, or another doubt; inactive = no such curve, though single readings can be large or run the other way
#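 Infected RBCs, 2% Hct / 0.05% parasitemia final; luciferase-reporter P. falciparum; cpd 96 h, 37 C, 5% CO2; luciferase detection reagent; luminescence.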
# NS1 function inh: influenza NS1 inhibition; Potency, µM (top dose mostly 46.1 µM); actives 0.4% (n = 270,000); note: actives are rising curves; nearly all actives have a fitted effect of over 50% in size
#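 Read-out: OD600 growth recovery of NS1-expressing budding yeast. Cells grown overnight at 30C in -URA glucose medium, washed, resuspended and diluted 1:100 in 2% galactose assay medium, pH 6.0. Same strain lacking NS1 served as positive control.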
# NS1 inh valid: influenza NS1 function inhibition validation | activity change, negative = inhibition, % at 32.9 µM | influenza NS1 function cell assay, 15-point titration | 1,400 tested, under 10 active | shares compounds with NS1 function inh
# Flu PR8 replic: reduces influenza A/PR/8/34 replication in MDCK cells. MDCK infected influenza A/PR/8/34, virus titer TCID50; active compounds read low. shares compounds with NS1 function inh. virus titer (log TCID50), log10 TCID50 at 5 µM. AID 504647. actives 30% (n = 95); call rule not given here
# A number is an active result; i = inactive; ? = inconclusive; nt = no result shown; [ ] = another dose, or the depositor's remark. Shown are actives, neighbours in structure and some others; about 21% of the full set was active somewhere. Unless noted, calls come from the whole dose curve.
SMILES,Shiga inhibitor,CHX counter,Pf growth 48h,Pf growth 96h,NS1 function inh,NS1 inh valid,others
O=C(N/C(=C\c1ccccc1)C(=O)N1CCCCC1)c1ccc(Br)o1,i,i,i,i,i,nt,
O=C(O)Cc1ccc(NC(=O)c2cnccn2)cc1,i,i,i,i[5.75 µM],i,nt,
Cc1ccc(CSc2nc3c(c(SCC(=O)O)n2)CCCC3)cc1,i,i,i,i,i,nt,
COc1ccc(-c2nn(-c3ccccc3)cc2/C=N/NC(=O)c2cccc(S(=O)(=O)Nc3ccccc3OC)c2)cc1,i,i,3.29µM,2.33µM,10µM,i,
CC1(C)Cc2c(c(N3CCOCC3)nc3sc(-c4ccc(C(=O)O)o4)c(N)c23)CO1,i,i,12µM,i,?,i,
O=c1cc(O)n(-c2ccccc2F)c(=S)[nH]1,i,i,i,nt,3.16µM,i,
O=c1[nH]c2cc(Cl)c(Cl)cc2[nH]c1=O,nt,nt,nt,nt,i,nt,
COc1ccc(C(=O)N(C)Cc2ccccn2)cc1OC1CCN(C(C)C)CC1,i,i,i,i,i,nt,
C=CCn1c(NCCc2ccccc2)nc2c1c(=O)n(C)c(=O)n2C,i,i,i,i,i,nt,
Cc1ccc(C2CC(C(F)(F)F)n3ncc(C(=O)NCc4ccco4)c3N2)cc1 (configuration not stated),i,i,i,nt,i,nt,
Cc1cc2c(ncn2C)c(NS(=O)(=O)c2ccc(Cl)cc2)c1C,i,i,i,i,nt,nt,
Cc1ccc(C(=O)O/N=C2\CCSc3ccc(C)cc32)cc1,i,i,i,i,i,nt,
CCCC(C)NC(=O)c1ccc2[nH]c3c(c2c1)CC(C)CC3 (configuration not stated),i,28,4.7µM,3.3µM,11µM,i,
COc1ccc(NC(=S)Nc2cccc(S(=O)(=O)N3CCCCC3)c2)cc1,i,i,i,i,13µM,i,
Cc1cc(C)cc(N2C(=O)NC(=O)/C(=C\c3cccn3-c3ccc(Cl)cc3)C2=O)c1,i,i,?,?,1µM,i,
CCOc1cccc(C(=O)Nc2ccncc2)c1,i,i,i[5.75 µM],i,nt,nt,
Cc1cc2cc(CNC(=O)c3ccc(S(=O)(=O)N4CCCC4)cc3)ccc2n1C,i,i,?,9.3µM,10µM,i,
Cc1cc(C)cc(N(C(=O)Cn2nnc3ccccc32)C(C(=O)NCc2ccco2)c2ccncc2)c1 (configuration not stated),i,i,i,i,i,nt,
CCN(Cc1ccccc1)C(=O)c1ccc2c(=O)n3c(nc2c1)CCC3,nt,nt,i,i,nt,nt,
Cc1ccc(Cn2c(CO)cnc2SCC(=O)Nc2ccc(C)c(Cl)c2)cc1,i,i,nt,nt,nt,nt,
NNC(=O)CNC(c1ccccc1)c1cc(Br)ccc1NC(=O)c1cccc(Cl)c1 (configuration not stated),i,i,13µM,?,11µM,i,
Cc1ccccc1-n1nc(C(=O)O)c(C)c(C#N)c1=O,i,i,i,?,2.8µM,i,
CCCn1nnc(NC(=O)C(C)C)n1,i,i,i,i,i,nt,
COc1ccc(-n2c(Cc3cccn3C)nnc2SCC(=O)Nc2ccc(Cl)cc2)cc1,i,i,12µM,i,10µM,i,Flu PR8 replic=i
COc1ccc(C(=O)NCc2nnc(SCC(=O)c3ccccc3)n2C)cc1OC,nt,nt,i,?,nt,nt,
SMILES,Shiga inhibitor,CHX counter,Pf growth 48h,Pf growth 96h,NS1 function inh,NS1 inh valid,others
COC(=O)c1cn(CCC#N)nc1-c1ccc2ccccc2c1,i,i,i,?,i,nt,
O=C(CSc1ccc(-c2nc3ccccc3[nH]2)cn1)Nc1ccc(S(=O)(=O)N2CCCC2)cc1,33,40,?,?,14µM,i,
COc1ccccc1NS(=O)(=O)c1ccc(Cl)c(NC(=S)NC(=O)C2CCCC2)c1,i,i,i,i,12.6µM,i,
CC(=O)Nc1ccc(-c2csc(NC(=O)C3CCN(S(=O)(=O)c4cccs4)CC3)n2)cc1,i,i,2.08µM,?,12.6µM,i,
CC(=O)C1=C(O)C(=O)N(CCC(=O)O)C1c1ccccc1[N+](=O)[O-] (configuration not stated),i,i,i,i,i,nt,
COC(=O)c1[nH]cnc1C(=O)c1ccccc1,i,i,i,i,i,nt,
CC1(C)Cc2c(c(N3CCOCC3)nc3sc(C(=O)N4CCCCC4)c(N)c23)CO1,i,i,i,?,?,nt,
O=c1[nH]c(=S)[nH]c2sccc12,i,i,i,i,nt,nt,
Fc1ccccc1CSc1ncnc2sc3c(c12)CCCC3,i,i,i,i,i,nt,
CC(OC(=O)c1ccc2c(=O)n3c(nc2c1)CCCCC3)C(N)=O (configuration not stated),i,i,i,i,i,nt,
COc1ccc(CCNCc2ccc(F)cc2)cc1OC,i,i,i,nt,i,nt,
COc1ccc2nc(SCC(=O)Nc3ccccc3)[nH]c2c1,i,i,i,i,?,i,
C[C@H](NC(=O)c1nc[nH]c1C(=O)N[C@@H](CCCCNC(=O)OC(C)(C)C)C(=O)OC(C)(C)C)C(=O)OCc1ccccc1,i,i,?,i,10µM,i,
CC(C)C[C@H](NC(=O)c1[nH]cnc1C(=O)N[C@@H](C)C(=O)OC(C)(C)C)C(=O)OCc1ccccc1,i,i,?,?,i,nt,
N#C/C(=C\c1c[nH]c2ccccc12)C(=O)Nc1ncc(Cc2ccc(Cl)cc2Cl)s1,i,i,i,?,11.2µM,i,
CC(=O)c1ccc(OCC(=O)Nc2ccc3nc(C)sc3c2)cc1,i,i,i[1.15 µM],i,i,nt,
COc1ccc(OC)c(NC(=O)NNC(=O)COc2ccc([N+](=O)[O-])cc2)c1,i,i,i,i,i,nt,
c1ccc(Oc2nc(NC3CCCCC3)c3[nH]cnc3n2)cc1,i,i,nt,nt,nt,nt,
CCc1[nH]c(=S)c(C#N)c(-c2ccccc2)c1C(=O)OC,i,i,i,i,10µM,i,
N#C/C(=C(/O)CSc1nnc(Cc2cccs2)n1C1CCCCC1)c1nc2ccccc2[nH]1,i,i,6.57µM,i,17.8µM,i,
COc1ccc(C2Nc3ccccc3C(=O)N2Cc2ccco2)cc1COc1ccc(NC(C)=O)cc1 (configuration not stated),i,i,?,10.4µM,12.6µM,i,
CCN(C(=O)COC(=O)c1ccccc1SCC(=O)N1CCCC1)C1CCS(=O)(=O)C1 (configuration not stated),nt,nt,i,i,nt,nt,
CN1CCN(C2=Nc3ccccc3Oc3ccc(Cl)cc32)CC1,i,i,?,i,?,i,Flu PR8 replic=7.33
